{"source": "PubChem BioAssay", "note": "Unmarked numbers belong to inactive results. Activity calls are given as the source filed them.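 Rule for the calls: active = inhibition above the hit cutoff set in the earlier primary screen (cut at about 27% in these data); inactive = the rest.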", "data": [{"molecular_target": "Protein phosphatase methylesterase 1 (Homo sapiens) (UniProt Q9Y570)", "sequence (Q9Y570 whole entry, looked up)": "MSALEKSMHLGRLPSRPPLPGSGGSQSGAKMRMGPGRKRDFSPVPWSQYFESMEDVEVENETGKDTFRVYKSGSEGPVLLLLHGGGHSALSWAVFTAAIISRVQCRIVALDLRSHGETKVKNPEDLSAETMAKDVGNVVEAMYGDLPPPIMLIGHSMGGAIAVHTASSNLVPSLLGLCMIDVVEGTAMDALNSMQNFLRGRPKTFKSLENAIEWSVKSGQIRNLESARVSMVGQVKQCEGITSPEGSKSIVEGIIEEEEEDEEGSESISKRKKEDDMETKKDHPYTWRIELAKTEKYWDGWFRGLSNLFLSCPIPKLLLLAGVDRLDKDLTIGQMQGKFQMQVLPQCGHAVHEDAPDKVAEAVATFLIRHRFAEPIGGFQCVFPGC", "test": "PME-1 inhibitor activity retest, confirmation, biochemical, fluorescence polarization, FP-Rh probe, triplicate (AID 2171);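 note: 0% = enzyme with DMSO and 100% = wells lacking PME-1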", "settings": "recombinant PME-1, FP-Rh probe fluorescence polarization; at 5.9 µM; hits give high values", "values": [{"smiles": "S=C(NCCNC(=S)Nc1ccccc1)Nc1ccccc1", "inhibition": "19.9%"}, {"smiles": "O=C(CNc1ccc2ccccc2c1)N/N=C/c1cc2ccccc2nc1Cl", "inhibition": "22.6%"}, {"smiles": "Oc1ccccc1C1Nc2cccc3cccc(c23)N1", "inhibition": "24.4%"}, {"smiles": "COc1ccc(C(=O)c2sc3nc(-c4ccccc4)ccc3c2N)cc1", "inhibition": "11.8%"}, {"smiles": "Cc1ccc(Nc2cc(C)c3c(O)cccc3n2)cc1C", "inhibition": "26.7% (active)"}, {"smiles": "Oc1ccc(/C=N/Nc2ccc(C(F)(F)F)cn2)c(O)c1", "inhibition": "17.8%"}, {"smiles": "Cc1ccc(OCCn2cc(/C=N/NC(=O)c3ccncc3)c3ccccc32)cc1", "inhibition": "33.5% (active)"}, {"smiles": "Brc1ccc(/C=N/Nc2nc3ccccc3o2)cc1", "inhibition": "22.2%"}, {"smiles": "CC(C)c1ccc2c(c1)C1(NN=C(c3ccccc3)S1)C(=O)N2", "note": "(stereo unspecified)", "inhibition": "33.9% (active)"}, {"smiles": "COc1cc(N/N=C(\\C)c2ccc(O)c(C)c2)nc(-c2ccccc2)n1", "inhibition": "27.3% (active)"}, {"smiles": "O=[N+]([O-])c1cc(S(=O)(=O)Nc2cccc(C(F)(F)F)c2)ccc1-n1nnc2ccccc21", "inhibition": "18.7%"}, {"smiles": "COc1ccc(-c2cc(-c3ccc(C)cc3)n[nH]2)c(O)c1", "inhibition": "37.7% (active)"}, {"smiles": "COc1cc2cc3c(N)c(C(=O)NCc4ccco4)sc3nc2cc1OC", "inhibition": "110% (active)"}, {"smiles": "O=C(O)CCNc1ccc(NCCC(=O)O)c2c1C(=O)c1ccccc1C2=O", "inhibition": "16.7%"}, {"smiles": "CCOC(=O)C1=C(C)Nc2ccccc2N/C1=N\\S(=O)(=O)c1cccc(Cl)c1", "inhibition": "18.7%"}, {"smiles": "CCCC(=O)NC(c1ccccc1Cl)c1c(O)ccc2ccccc12", "note": "(stereo unspecified)", "inhibition": "58.5% (active)"}]}]}
